Assay outcomes as filed in PubChem BioAssay.
The list is not random: actives were taken first. Their share in the collection is about 19%.
Shiga inhibitor: inhibitors of Shiga toxin in Vero cells; actives 9.2% (n = 290,000); inhibition, % at 38.7 µM; Vero cells, Shiga toxin protein synthesis inhibition reporter; in the data active means inhibition mostly above about 28%, no sharp cut-off; inactive means mostly below about 43%; further: 0% is about no effect
SARS PLP yeast: blocks SARS-CoV papain-like protease in a yeast assay; S. cerevisiae expressing SARS-CoV PLpro, growth rescue; Potency, µM (series often up to 32.9 µM), for the others: top-dose activity, positive = growth rescue, actives largely listed as activators; actives 0.19% (n = 330,000); AID 485353; calls by dose curve; further: potency means the concentration at half of the fitted maximal effect; 0% is about no effect; nearly all actives have a fitted effect of over 55% in size
Pf growth 48h: inhibits P. falciparum growth in the first generation, 48 h; actives 5.9% (n = 310,000); P. falciparum luciferase growth in erythrocytes, 48 h; Potency, µM (doses to about 28.7 µM), without a hit: top-dose activity change, negative = inhibition, hits mostly inhibitors; further: potency means the concentration at half of the fitted maximal effect; on the % scale 0 is the no-effect control and ±100 the full control effect
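Luciferase-expressing P. falciparum in infected erythrocytes (2% hematocrit, 0.1% parasitemia final) in RPMI 1640/0.5% Albumax were exposed to compound for 48 hours at 37 C, 5% CO2; growth read as luminescence.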
Pf growth 96h: P. falciparum growth inhibition at 96 hours; P. falciparum luciferase reporter growth, 96 h; Potency, µM (titrated, usually from 28.7 µM), without a hit: at the top dose activity change, negative = inhibition, actives largely listed as inhibitors; actives 6.9% (n = 320,000); AID 504834; further: potency means the concentration at half of the fitted maximal effect; on the % scale 0 is the no-effect control and ±100 the full control effect
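P. falciparum expressing integrated firefly luciferase, in erythrocytes at 2% hematocrit, 0.05% parasitemia, incubated with compounds 96 h at 37 C, 5% CO2. Growth inhibition read as loss of luminescence; two-generation exposure targets delayed-death apicoplast inhibitors.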
AMA1-RON2 inh: disrupts binding of P. falciparum AMA1 to RON2; AlphaScreen AMA1-biotinylated RON2 peptide binding; Potency, µM (series often up to 58.2 µM), for inactives: top-dose activity change, negative = inhibition, actives largely listed as inhibitors; actives 0.2% (n = 360,000); AID 720542;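 further: potency means the concentration at half of the fitted maximal effect; 0% = vehicle wells and -100% = peptide control; nearly all actives have a fitted effect of over 45% in size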
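AMA1 (3D7) with his tag at 25 nM final met compounds first, then biotinylated RON2 peptide at 25 nM; detection used donor plus acceptor beads, 10 µg/mL apiece, read by AlphaScreen after 30 min at room temperature.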
CHX counter: counter-screen hit for Shiga toxin inhibitors, cycloheximide; AID 2314; cell reporter, cycloheximide protein synthesis inhibition counterscreen; actives 12% (n = 300,000); max response, %; in the data active means max response mostly above about 13%, no sharp cut-off; inactive means mostly below about 14%; further: read at 38.3 µM for the half of the compounds with a filed dose; 0% is about no effect
Starred values were filed as active, the others as inactive; [ ] = another dose, or the depositor's remark. Unless noted, the call rests on the fitted dose curve; in most records, active means well fitted curve in the direction sought with a large enough effect; inconclusive means small, poorly fitted or top-dose-only effect, or another doubt; inactive means no such curve, though single readings can be large; an effect the other way counts as inactive or inconclusive.

`CCOc1cc(/C=N/NC(=O)c2cccs2)ccc1OC(=O)N1CCOCC1` gave Shiga inhibitor 109*, SARS PLP yeast -6%, Pf growth 48h 5%, Pf growth 96h -13%, AMA1-RON2 inh 9% and CHX counter 45*.
For COc1ccc(OC)c2nc(-c3ccncc3)ccc12 the results were Shiga inhibitor 9, SARS PLP yeast 1%, Pf growth 48h inconclusive, Pf growth 96h 12%, AMA1-RON2 inh 4% and CHX counter 15*.
For O=C(/C=C/c1ccc(Br)cc1)NC(=S)N1CCOCC1 the results were Shiga inhibitor 67*, SARS PLP yeast 1%, Pf growth 48h 29%, Pf growth 96h 34%, AMA1-RON2 inh 19% and CHX counter 54*.
Screening COc1cccc(/C=C2\SC(=S)N(CCCC(=O)Nc3ccc(C(=O)O)cc3)C2=O)c1 returned Shiga inhibitor 11, SARS PLP yeast inconclusive, Pf growth 48h inconclusive, Pf growth 96h 8.3µM*, AMA1-RON2 inh -1% and CHX counter 17.
`O=C(NCc1nc(-c2ccccc2)no1)c1cccs1` gave Shiga inhibitor 29, SARS PLP yeast -1%, Pf growth 48h 3%, AMA1-RON2 inh 31% and CHX counter 7.
`COc1ccc(C(=O)CSc2nnc(-c3cc4ccccc4cc3O)n2Cc2ccco2)cc1` gave Shiga inhibitor 7, SARS PLP yeast 0%, Pf growth 48h 2.3µM*, Pf growth 96h -1%, AMA1-RON2 inh 31% and CHX counter 7.
`CC(=O)Oc1cccc(/C=N\NC(=O)C(=O)N/N=C/c2cccc(OC(C)=O)c2)c1` gave SARS PLP yeast -10%, Pf growth 48h 4%, Pf growth 96h -7% and AMA1-RON2 inh -6%[11.6 µM].
For O=C(CNC(=O)c1ccc(Cl)cc1)c1ccc(Cl)cc1 the results were Shiga inhibitor 52*, SARS PLP yeast 0%, Pf growth 96h 31%, AMA1-RON2 inh 2% and CHX counter 16*.
Cc1cnc(NC(=O)CSc2ncc(-c3ccccc3)n2Cc2ccco2)s1 was read as Shiga inhibitor -5, SARS PLP yeast 7%, Pf growth 48h inconclusive, Pf growth 96h inconclusive, AMA1-RON2 inh 0% and CHX counter -1.
For COc1ccc(N(C)S(=O)(=O)c2cccc(C(=O)NCC(c3cccs3)N(C)C)c2)cc1 (configuration not stated) the results were Pf growth 48h inconclusive, Pf growth 96h inconclusive and AMA1-RON2 inh 32%.
CC(C)(C)C1CCC(C(=O)Nc2ccc(N3CCOCC3)cc2N2CCOCC2)CC1 (configuration not stated) was read as SARS PLP yeast -2%, Pf growth 48h 10µM*, Pf growth 96h inconclusive and AMA1-RON2 inh -1%.
Screening COCCCNc1oc(-c2cccs2)nc1S(=O)(=O)c1ccc(C)cc1 returned Shiga inhibitor -5, SARS PLP yeast -1%, Pf growth 48h -59%, Pf growth 96h 6%, AMA1-RON2 inh -21% and CHX counter -2.
Screening COc1ccc([N+](=O)[O-])cc1N(CC(=O)NCC1CCCO1)S(C)(=O)=O (configuration not stated) returned Shiga inhibitor -8, SARS PLP yeast 1%, Pf growth 48h 5%, Pf growth 96h 21%, AMA1-RON2 inh -2% and CHX counter -1.
COc1ccc(N(C)C(=O)c2ccc3c(c2)nnn3C)cc1 was read as Shiga inhibitor 6, SARS PLP yeast 0%, Pf growth 48h -4%, Pf growth 96h 4%, AMA1-RON2 inh 12% and CHX counter -7.
For CC(=O)Nc1ccc(OC(=O)c2cc3ccccc3oc2=O)cc1 the results were Shiga inhibitor 12, SARS PLP yeast 2%, Pf growth 48h 19%, Pf growth 96h 12µM*, AMA1-RON2 inh 1% and CHX counter 7.
`O=C(CCN1C(=O)/C(=C/c2ccccc2Cl)SC1=S)NCCc1ccc(O)cc1` gave Shiga inhibitor -9, SARS PLP yeast 8%, Pf growth 48h -19%, Pf growth 96h 14%, AMA1-RON2 inh 7% and CHX counter 3.
For COc1ccccc1C1CC(c2ccc(NS(C)(=O)=O)cc2)=NN1S(=O)(=O)c1ccccc1 (configuration not stated) the results were Shiga inhibitor -10, SARS PLP yeast inconclusive, Pf growth 48h inconclusive, Pf growth 96h inconclusive, AMA1-RON2 inh -6% and CHX counter -17.
`COc1cccc(C(=O)CN2C(=O)C(C)(C)Oc3ccc(C(=O)N4CCCCCC4)cc32)c1` gave Shiga inhibitor 6, SARS PLP yeast 6%, Pf growth 48h inconclusive, AMA1-RON2 inh -16% and CHX counter 31*.
For O=C(NCc1ccccc1)Nc1cccn(Cc2ccccc2F)c1=O the results were Shiga inhibitor 5, SARS PLP yeast 4%, Pf growth 48h 30%, Pf growth 96h -8%, AMA1-RON2 inh -4% and CHX counter 20*.
CC1(c2ccccc2)CC(C)(C)N(C(N)=O)c2ccccc21 (configuration not stated) was read as Shiga inhibitor 13, SARS PLP yeast 1%, Pf growth 48h -17%, Pf growth 96h inconclusive, AMA1-RON2 inh -15% and CHX counter -1.
Screening Cc1ccc(CCNC(=O)C2CC(=O)N(C3CCCCC3)C2)cc1 (configuration not stated) returned Shiga inhibitor 1, SARS PLP yeast 1%, Pf growth 48h 8%, Pf growth 96h 1.5µM*, AMA1-RON2 inh -4% and CHX counter 2.
Screening C/C(=N\NC(=O)c1ccc(Cl)c(Cl)c1)c1ccc(Br)s1 returned Shiga inhibitor -2, SARS PLP yeast 15%, Pf growth 48h -18%, Pf growth 96h 10%, AMA1-RON2 inh -2% and CHX counter -1.
O=C(NCCCN1CCOCC1)C(=O)N/N=C/c1ccccc1Cl was read as Shiga inhibitor 21, SARS PLP yeast 2%, Pf growth 48h 20%, Pf growth 96h 1%, AMA1-RON2 inh 4% and CHX counter 19*.
Cc1ccc(C(=O)NCCc2ccccn2)cc1S(=O)(=O)N1CCOCC1 was read as Shiga inhibitor 8, SARS PLP yeast 6%, Pf growth 48h -15%, Pf growth 96h inconclusive, AMA1-RON2 inh 25% and CHX counter 9.
For COC(=O)CN1C(=O)Nc2ccc(Br)cc2C1c1ccccc1 (configuration not stated) the results were Shiga inhibitor -6, SARS PLP yeast 10%, Pf growth 48h -23%, Pf growth 96h 3.7µM*, AMA1-RON2 inh -11% and CHX counter -3.
Screening O=C(O)c1ccccc1C(=O)Nc1ccc(S(=O)(=O)NC2CCCCC2)cc1 returned Shiga inhibitor -10, SARS PLP yeast 5%, Pf growth 48h -3%, Pf growth 96h -27%, AMA1-RON2 inh 7%[2.32 µM] and CHX counter -3.
CCSc1nnc(NC(=O)c2ccccn2)s1 was read as Shiga inhibitor 60*, SARS PLP yeast -12%, Pf growth 48h 2.9µM*, Pf growth 96h 11%, AMA1-RON2 inh -6% and CHX counter 45*.
